These results are taken from the OligoGym collection.
Also: reference of the scale not given here.

The target of the first assay is METTL21C. The assay can be described thus: pooled miR-30 sensor sort-seq; sequence = guide strand. To be noted: shRNA.
Sequence TTCTTCTCAGCCTCTAACCAGC gave a sensor-assay potency score (higher = more potent) of -1.05.

In turn, TTCCTGGATGACAATCTCCTTT displayed a sensor-assay potency score (higher = more potent) of -0.999.

Sequence ATCTGTAGGAACAAATTTCTGG gave a sensor-assay potency score (higher = more potent) of -0.452.

TGTTGTGTCAAAAACTTGCTTG: the sensor-assay potency score (higher = more potent) worked out at 0.0873.

With TCATAGTCGGTGCTGAACCTGA, the sensor-assay potency score (higher = more potent) is -0.238.

TATCTTGTTGGATTCTTCTAGG returned a sensor-assay potency score (higher = more potent) of -0.565.

TTAGATATTTAGATTAACCAGA: the sensor-assay potency score (higher = more potent) is -0.625.

Regarding TAGATTAACCAGATAATCTTAA, the sensor-assay potency score (higher = more potent) was -0.406.

For the sequence TGTAGGAACAAATTTCTGGAGG, the sensor-assay potency score (higher = more potent) was -0.694.

TAAAAGATTGTATTGAAGGTTT came in with a sensor-assay potency score (higher = more potent) of -0.706.

Sequence TTAGAAATTAGAAAGTTTCTGC displayed a sensor-assay potency score (higher = more potent) of 0.573.

Turning to TAACTCTCTATGGATTCCTGGA, the sensor-assay potency score (higher = more potent) was -0.728.

The target in a further assay is METTL21D. Described as above. The settings on record: shRNA.
For TTTAAGAAGAACTTGATGCTGA, the sensor-assay potency score (higher = more potent) is 0.983.

TATACTGCTGTAGTCGTAGCAC gave a sensor-assay potency score (higher = more potent) of 0.182.

TATAGAACTACATTTGTAGTTA displayed a sensor-assay potency score (higher = more potent) of 0.621.
